# Counter-ions that a name gives are not always drawn.
# Tested on: SARS-CoV-2 low-rank motif (SARS-low)
# Experiment: normalised indicator fluorescence (fraction of RNA + indicator signal without compound); higher = less displacement of indicator (weaker competition)
# Conditions: compound concentration: 5 uM, 30 min
# In short: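 Indicator fluorescence, corrected by subtracting the buffer-plus-indicator blank and normalized to the RNA-plus-indicator signal without compound, is given as the mean of two independent experiments. The buffer was 20 mM phosphate pH 7.0, 20 mM NaCl and 80 mM KCl, with TO-PRO-1 or TO-PRO-3 and RNA in 96-well plates. Plates were read 30 min after compound addition (about 5 uM final) on an Infinite 200 PRO, exciting at 485 or 620 nm.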
# [1] = indicator: TO-PRO-1 0.1 uM, RNA concentration: 0.1 uM
# [2] = indicator: TO-PRO-3 0.5 uM, RNA concentration: 0.5 uM
Structure (SMILES),normalised indicator fluorescence [1],normalised indicator fluorescence [2]
O=C(O)CCc1ccc(O)cc1O [Hydroumbellic acid],1.15,1.15
Cc1c(F)cc(C(=O)NC2CC2)cc1-c1ccc(C(=O)NCC(C)(C)C)cn1 [Losmapimod],1.24,1.04
CCNC(=O)c1noc(-c2cc(Cl)c(O)cc2O)c1-c1ccc(OC)cc1,1.27,1.43
O=[N+]([O-])c1ccc(-c2nc(-c3ccc(F)cc3)c(-c3ccncc3)[nH]2)cc1,–,0.939
CN(C)C[C@@H]1CCn2cc(c3ccccc32)C2=C(C(=O)NC2=O)c2cn(c3ccccc23)CCO1 [Ruboxistaurin hydrochloride],1.14,0.961
Oc1ccc(OC2CCCCO2)cc1 (configuration not stated) [Deoxyarbutin],1.17,0.988
COc1ccc(C2CC(=O)c3c(O)cc(OC4OC(COC5OC(C)C(O)C(O)C5O)C(O)C(O)C4O)cc3O2)cc1OC (configuration not stated) [Methyl hesperidin],1.08,1.37
O=C1O[C@H]([C@@H](O)CO)C(O)=C1O [L(+)-Ascorbic acid],1.18,1.24
COc1ccc(C(=C2C(=O)Nc3ccccc32)c2ccc(OC)cc2)cc1,1.38,1.17
Cn1cc(C2=C(c3cn(CCCSC(=N)N)c4ccccc34)C(=O)NC2=O)c2ccccc21 [Ro 31-8220 Mesylate],–,1.01
CO[C@H]1/C=C/O[C@@]2(C)Oc3c(C)c(O)c4c(c3C2=O)C2=NC3(CCN(CC(C)C)CC3)NC2=C(NC(=O)/C(C)=C\C=C\[C@H](C)[C@H](O)[C@@H](C)[C@@H](O)[C@@H](C)[C@H](OC(C)=O)[C@@H]1C)C4=O [Rifabutin],1.1,1.16
CO[C@@H]1[C@H](N(C)C(=O)c2ccccc2)C[C@H]2O[C@]1(C)n1c3ccccc3c3c4c(c5c6ccccc6n2c5c31)C(=O)NC4 [Midostaurin],–,1.35
C[C@@H]1O[C@@H](O[C@@H]2[C@@H](O)[C@H](OCCc3ccc(O)c(O)c3)O[C@H](CO)[C@H]2OC(=O)/C=C/c2ccc(O)c(O)c2)[C@H](O)[C@H](O)[C@H]1O [Verbascoside],–,1.16
CCOc1cc(C(=O)N2CCC(N3CCN(C)CC3)CC2)ccc1Nc1ncc2c(n1)N(C1CCCC1)c1ccccc1C(=O)N2C,1.2,1.03
COC(=O)c1ccc([C@H]2c3[nH]c4ccccc4c3C[C@H](C(=O)OC)N2C(=O)CCl)cc1,1,1.16
CC1=C[C@]2(O)O[C@@]3(CC2=C(C)C)[C@@H](C)CC[C@@H]13 [Curcumenol],1.11,1.05
CC(=O)O[C@H]1C[C@@]2(C)[C@@H](C[C@@H](O)[C@H]3[C@@]4(C)CC[C@@H](O)[C@@H](C)[C@@H]4CC[C@@]32C)/C1=C(\CCC=C(C)C)C(=O)O [Fusidine],1.26,1.12
CC(=O)Oc1c(C)c(C)c2c(c1C)CCC(C)(CCC[C@H](C)CCC[C@H](C)CCCC(C)C)O2 (some centres not stated) [Vitamin E Acetate],1.05,1.21
CC1(C)CC(=O)c2c(C(F)(F)F)nn(-c3ccc(C(N)=O)c(N[C@H]4CC[C@H](O)CC4)c3)c2C1,1.02,1.08
O=c1cc(-c2ccc(O)cc2)oc2cc(O)cc(O)c12 [Apigenin],1.22,1.27
NC(=O)c1ccc(N(C(N)=O)c2c(F)cccc2F)nc1-c1ccc(F)cc1F,1.28,1.21
C/C1=C/CC[C@H](C)C(=O)C[C@@H](C(C)C)C(=O)C1 [Curdione],1.15,1.1
CCNC(=O)c1noc(-c2cc(C(C)C)c(O)cc2O)c1-c1ccc(CN2CCOCC2)cc1 [Luminespib],1.01,1.09
Cc1c(C)c2c(c(C)c1O)CC[C@@](C)(CCC[C@H](C)CCC[C@H](C)CCCC(C)C)O2 [Vitamin E],1.07,1.16
CCNC(=O)c1[nH]nc(-c2cc(Cl)c(O)cc2O)c1-c1ccc(OC)cc1,1.25,1.22
Oc1cc(O)c2c(c1)O[C@H](c1ccc(O)c(O)c1)[C@@H](O)C2 [Cianidanol],1.39,1.17
O=C(COc1ccc(Cl)cc1)NC1CCC(NC(=O)COc2ccc(Cl)cc2)CC1 (configuration not stated),1.05,0.94
COc1ccc([C@@H]2OC[C@H]3[C@@H]2CO[C@@H]3c2ccc(O[C@@H]3O[C@H](CO)[C@@H](O)[C@H](O)[C@H]3O)c(OC)c2)cc1OC [Forsythin],1.1,1.16
